Data: PubChem BioAssay (Tox21)
Inconclusive results are not listed. The source made the active and inactive calls. Unless noted, the call rests on the fitted dose curve; in most records, active means well fitted curve in the direction sought with a large enough effect in the repeat runs; inconclusive means weak or mixed curves; inactive means flat fitted curve, though single readings scatter.

Key:
[1] = qHTS assay to test for compound auto fluorescence at 535 nm (green) in HEK293 cells (AID 720680)
[2] = qHTS assay to test for compound auto fluorescence at 460 nm (blue) in HEK293 cell free culture (AID 720681)
Summary of the method: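 Blue fluorescence (Ex 405/Em 460 nm, triamterene-equivalent) was read immediately after pin transfer of compound or DMSO into medium (DMEM, 10% FBS) without cells.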

[3] = qHTS assay to test for compound auto fluorescence at 535 nm (green) in HEK293 cell free culture (AID 720682)
Summary of the method: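 Read-out: 485/535 nm fluorescence intensity, calibrated against fluorescein. Medium only (DMEM + 10% FBS, no cells); test compound or DMSO vehicle added by pintool before plate reading.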

[4] = qHTS assay to test for compound auto fluorescence at 590 nm (red) in HEK293 cell free culture (AID 720683)
Summary of the method: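 Red-channel autofluorescence of compounds in culture medium (DMEM, 10% FBS), no cells, measured at 540/590 nm. Rose Bengal sodium is the reference fluorophore for equivalence.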

[5] = qHTS assay to test for compound auto fluorescence at 590 nm (red) in HepG2 cell free culture (AID 720684)
Summary of the method: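 Cell-free; medium MEM + 10% FBS; compound or DMSO added by pintool; read Ex 540/Em 590 nm; Rose Bengal sodium as red reference fluorophore.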

[6] = qHTS assay to test for compound auto fluorescence at 460 nm (blue) in HepG2 cell free culture (AID 720685)
Summary of the method: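 Cell-free plates of MEM plus 10% FBS received 23 nL compound or DMSO vehicle; blue-channel (405/460 nm) intensity scored against triamterene as reference fluorophore.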

[7] = qHTS assay to test for compound auto fluorescence at 535 nm (green) in HepG2 cell free culture (AID 720686)
[8] = molecular target: Glucocorticoid receptor (Homo sapiens) (UniProt P04150); experiment: qHTS assay to identify small molecule agonists of the glucocorticoid receptor (GR) signaling pathway (AID 720691; active means well fitted activation curve with a large enough effect in the signal ratio in the repeat runs, not every such curve was filed as active; the % refers to the signal ratio)
Summary of the method: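 Compounds in DMSO, alongside positive controls, were added to GR-bla HeLa reporter cells and incubated 18 h at 37 C; GRE-driven beta-lactamase was detected by fluorescence after 2 h with FRET substrate at room temperature.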

[9] = molecular target: Glucocorticoid receptor (Homo sapiens) (UniProt P04150); experiment: qHTS assay to identify small molecule antagonists of the glucocorticoid receptor (GR) signaling pathway (AID 720692; active means well fitted inhibition curve with a large enough effect in the signal ratio in the repeat runs, not every such curve was filed as active; the % refers to the signal ratio)
Summary of the method: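 In a 1536-well cell format, compounds were added 4 h after seeding GR-bla HeLa cells, together with dexamethasone at 5 nM final; reporter activity was measured by FRET-substrate fluorescence following 18 h at 37 C.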

[10] = qHTS assay to test for compound auto fluorescence at 460 nm (blue) in HepG2 cells (AID 720687)
Summary of the method: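 Blue-channel autofluorescence (Ex/Em 405/460 nm, triamterene-equivalent) was measured after 1 hr compound exposure at 37 C, 5% CO2. Cells were HepG2, plated overnight at 37 C in MEM plus 10% FBS.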

Measured: Potency

Glucocorticoid receptor (Homo sapiens), sequence (P04150 whole entry, looked up): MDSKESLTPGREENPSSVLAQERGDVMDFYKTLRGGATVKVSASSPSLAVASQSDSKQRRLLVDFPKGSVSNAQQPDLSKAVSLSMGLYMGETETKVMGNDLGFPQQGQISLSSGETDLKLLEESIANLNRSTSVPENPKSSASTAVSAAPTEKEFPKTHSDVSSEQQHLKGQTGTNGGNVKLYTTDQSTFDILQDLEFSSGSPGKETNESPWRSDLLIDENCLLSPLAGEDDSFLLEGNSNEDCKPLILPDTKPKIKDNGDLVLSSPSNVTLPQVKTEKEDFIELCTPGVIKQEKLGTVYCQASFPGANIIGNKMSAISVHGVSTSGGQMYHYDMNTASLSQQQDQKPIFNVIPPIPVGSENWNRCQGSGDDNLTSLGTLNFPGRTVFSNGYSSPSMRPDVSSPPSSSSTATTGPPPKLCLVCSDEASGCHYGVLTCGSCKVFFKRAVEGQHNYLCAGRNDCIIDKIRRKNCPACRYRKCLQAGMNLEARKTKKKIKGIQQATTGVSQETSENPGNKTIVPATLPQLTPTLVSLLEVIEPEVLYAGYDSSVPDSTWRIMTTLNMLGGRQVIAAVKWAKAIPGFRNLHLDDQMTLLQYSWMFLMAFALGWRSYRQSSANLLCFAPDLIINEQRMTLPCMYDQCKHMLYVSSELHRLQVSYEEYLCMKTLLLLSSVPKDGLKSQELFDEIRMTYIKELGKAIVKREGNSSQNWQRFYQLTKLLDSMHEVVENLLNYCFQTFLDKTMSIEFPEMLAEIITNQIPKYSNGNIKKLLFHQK

N[C@H]1CN(c2c(F)cc3c(=O)c(C(=O)O)cn(C4C[C@H]4F)c3c2Cl)CC12CC2 (stereo partly drawn)
inactive: [1] | [2] | [3] | [4] | [5] | [6] | [7] | [8] | [9]

OC(CCN1CCCCC1)(c1ccccc1)C1CC2C=CC1C2 (stereo not drawn)
inactive: [1] | [2] | [3] | [4] | [5] | [6] | [7] | [8] | [9]

CCOC(=O)CC(C)=O
inactive: [1] | [2] | [3] | [4] | [6] | [7]

c1ccc([C@H]2CN3CCSC3=N2)cc1
inactive: [1] | [2] | [3] | [4] | [6] | [7] | [10] | [8]

C=CCOCC(CC)(CO)COCC=C
inactive: [1] | [2] | [3] | [4] | [6] | [7] | [10] | [8]

O=C1OC(=O)C2CCCCC12 (stereo not drawn)
inactive: [1] | [2] | [3] | [4] | [5] | [6] | [7] | [8] | [9]

N[C@H](C(=O)O)c1ccc(O)cc1
inactive: [1] | [2] | [3] | [4] | [5] | [6] | [7] | [8] | [9]

CC(=O)Nc1c(I)cc(I)c(C(=O)O)c1I
inactive: [1] | [2] | [3] | [4] | [5] | [6] | [7] | [8] | [9]

CC/C=C\CC/C=C/C(OCC)OCC
inactive: [1] | [2] | [3] | [4] | [6] | [7] | [8]

ClC(Cl)(Br)Br
inactive: [1] | [2] | [3] | [4] | [6] | [7] | [10] | [8] | [9]

NC(=O)c1ccc(N)cc1
inactive: [1] | [2] | [3] | [4] | [5] | [6] | [7] | [8] | [9]

C[N+](C)(C)CC(O)CC(=O)[O-] (stereo not drawn)
inactive: [1] | [2] | [3] | [4] | [6] | [7] | [8] | [9]

CCCCOCCOCCOCCCC
inactive: [1] | [3] | [4] | [5] | [6] | [7] | [8] | [9]
